Read-out in assay [1]: Monokine induced gamma interferon (MIG), CXCL9 (gene 4283)
Put plainly: BSK_hDFCGF_MIG: BioMAP Diversity Plus: hDFCGF Assay for Monokine induced gamma interferon (MIG) Biomarker Activity (AID 2283063). The following applies: primary human foreskin fibroblasts; actives raise or lower the signal. The method in brief: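 Chemicals were added to primary human foreskin fibroblast cultures, which were sampled 24 h later. MIG levels were then quantified by ELISA and responses fitted in both directions relative to DMSO.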

Read-out in assay [2]: Matrix Metallopeptidase 1 (MMP1), MMP1 (gene 4312)
The assay can be described thus: BSK_hDFCGF_MMP1: BioMAP Diversity Plus: hDFCGF Assay for Matrix Metallopeptidase 1 (MMP1) Biomarker Activity (AID 2283064). The following applies: primary human foreskin fibroblasts; actives raise or lower the signal. In short, it runs like this: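 Primary human foreskin fibroblasts in the hDFCGF system were dosed with test chemical, and MMP1 was measured by ELISA 24 h later. Values come from bidirectional curve fitting against the DMSO baseline.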

Read-out in assay [3]: Vascular cell adhesion molecule 1 (VCAM1), VCAM1 (gene 7412)
Put plainly: BSK_hDFCGF_VCAM1: BioMAP Diversity Plus: hDFCGF Assay for Vascular cell adhesion molecule 1 (VCAM1) Biomarker Activity (AID 2283065).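 On AC50: VCAM-1 protein level quantified by ELISA after 24 h chemical exposure.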 The conditions noted are these: primary human foreskin fibroblasts; actives raise or lower the signal. In short, it runs like this:
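Human foreskin fibroblast primary cells, chemical exposure 24 h; VCAM-1 by ELISA; bidirectional fit, DMSO = negative control/baseline.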

Read-out in assay [4]: Plasminogen activator inhibitor-1 (PAI1), SERPINE1 (gene 5054)
The assay can be described thus: BSK_hDFCGF_PAI1: BioMAP Diversity Plus: hDFCGF Assay for Plasminogen activator inhibitor-1 (PAI1) Biomarker Activity (AID 2283066). The conditions noted are these: primary human foreskin fibroblasts; actives raise or lower the signal. In short, it runs like this: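 PAI-1 levels, determined by ELISA, served as the endpoint in human foreskin fibroblast cultures exposed to compound for 24 h, with DMSO as baseline.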

Read-out in assay [5]: Intercellular Adhesion Molecule 1 (ICAM1), ICAM1 (gene 3383)
Put plainly: BSK_KF3CT_ICAM1: BioMAP Diversity Plus: KF3CT Assay for Intercellular Adhesion Molecule 1 (ICAM1) Biomarker Activity (AID 2283067). The conditions noted are these: primary human keratinocytes with fibroblasts; actives raise or lower the signal. In short, it runs like this: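 ICAM-1 levels are measured by ELISA 24 h after dosing a primary human co-culture of keratinocytes and foreskin fibroblasts. Activity in either direction is fitted relative to DMSO vehicle.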

Read-out in assay [6]: Interferon-gamma inducible Protein 10 (IP10), CXCL10 (gene 3627)
The assay can be described thus: BSK_KF3CT_IP10: BioMAP Diversity Plus: KF3CT Assay for Interferon-gamma inducible Protein 10 (IP10) Biomarker Activity (AID 2283068). The conditions noted are these: primary human keratinocytes with fibroblasts; actives raise or lower the signal. The method in brief: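 Human keratinocyte plus foreskin fibroblast primary co-culture exposed to test chemical for 24 h; IP-10 measured by ELISA. Concentration-response fitted bidirectionally against DMSO control as baseline.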

Assay [7] in a line: BSK_KF3CT_SRB: Viability Assessment in the BioMAP Diversity Plus: KF3CT Assay (AID 2283069).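 Further: total protein by sulforhodamine B staining as a cytotoxicity measure; read 24 h after compound addition.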 The following applies: primary human keratinocytes with fibroblasts. In short, it runs like this:
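Human primary keratinocyte plus foreskin fibroblast co-culture exposed to chemicals for 24 h. Total protein measured by 0.1% sulforhodamine B staining after 10% TCA fixation, read at 560 nm; bidirectional fitting versus DMSO baseline.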

Read-out in assay [8]: Interleukin-1 alpha (IL1a), IL1A (gene 3552)
The assay can be described thus: BSK_KF3CT_IL1a: BioMAP Diversity Plus: KF3CT Assay for Interleukin-1 alpha (IL1a) Biomarker Activity (AID 2283070). The conditions noted are these: primary human keratinocytes with fibroblasts; actives raise or lower the signal. The method in brief:
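Human keratinocyte plus foreskin fibroblast primary co-culture, sampled 24 h after chemical dosing. IL-1a measured by ELISA; responses fitted bidirectionally against DMSO baseline (negative control), so gain or loss of signal both count.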

Read-out in assay [9]: TIMP metallopeptidase inhibitor 2 (TIMP2), TIMP2 (gene 7077)
The assay can be described thus: BSK_KF3CT_TIMP2: BioMAP Diversity Plus: KF3CT Assay for TIMP metallopeptidase inhibitor 2 (TIMP2) Biomarker Activity (AID 2283071). The following applies: primary human keratinocytes with fibroblasts; actives raise or lower the signal. In short, it runs like this: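 Keratinocyte–fibroblast co-culture, 24 h exposure; TIMP-2 ELISA, DMSO-normalised bidirectional fit. Parallel SRB (0.1%, TCA-fixed, 560 nm) total-protein staining gauges cytotoxicity.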

Activity calls are given as the source filed them. How the source made its calls: active means hit-call score of the fitted dose curve at least 0.9, where 1 is the maximum; inactive means score below 0.9.

Regarding `OCCOCCOCCO`, the result in assay [1], in [2], in [3], in assay [4], in assay [5] and in assay [6] was inactive. Besides, the result in assay [7], in assay [8] and in assay [9] was inactive.

Consider `CCCOc1ccc(S(=O)(=O)N2CCN(CC)CC2)cc1-c1nc2c(CC)n(Cc3ccccn3)nc2c(=O)[nH]1`, for which the outcome in assay [1], in assay [2], in assay [3], in assay [4], in assay [5] and in [6] was inactive. The result in assay [7], in assay [8] and in assay [9] was inactive.

Consider `CC(C)CCCCCCOC(=O)C1CCCCC1C(=O)OCCCCCCC(C)C` (stereo not drawn), for which the result in [1], in [2], in assay [3], in assay [4], in assay [5] and in assay [6] was inactive. The result in assay [7], in [8] and in assay [9] was inactive.

Turning to `O=c1[nH]cnc2c1ncn2[C@H]1CC[C@@H](CO)O1`, the outcome in assay [1], in assay [2], in assay [3], in assay [4], in [5] and in assay [6] was inactive. In addition, the outcome in assay [7], in [8] and in [9] was inactive.

For the compound `CCCCCCOC(=O)CC(CC(=O)OCCCCCC)(OC(=O)CCC)C(=O)OCCCCCC`, the outcome in [1], in [2], in assay [3], in [4], in assay [5] and in [6] was inactive. Further, the result in [7], in assay [8] and in assay [9] was inactive.

With `NCC(F)(F)C(F)(F)C(F)(F)C(F)(F)F`, the outcome in assay [1], in [2], in [3], in assay [4], in [5] and in [6] was inactive. Further, the outcome in assay [7], in [8] and in assay [9] was inactive.

As to `Cn1cc[nH]c1=S`, the outcome in assay [1], in assay [2], in assay [3], in [4], in assay [5] and in assay [6] was inactive. The result in [7], in [8] and in [9] was inactive.

On to `Cn1c(=O)c2[nH]cnc2n(C)c1=O`, for which the result in assay [1], in [2], in assay [3], in assay [4], in [5] and in assay [6] was inactive. For the same compound, the outcome in [7], in [8] and in [9] was inactive.

Take `OC(Cn1cncn1)(Cn1cncn1)c1ccc(F)cc1F`: the result in [1], in assay [2], in [3], in assay [4], in assay [5] and in assay [6] was inactive. For the same compound, the result in [7], in assay [8] and in [9] was inactive.

For the compound `CCCCCCCCCCCCCCCCOS(=O)(=O)O`, the AC50 (commonly the concentration at which the activity in the assay is half-maximal) in assay [1] is 13.1 µM (active); in [2], 16.6 µM (active); in [3] it was 5.95 µM (active); in [4], 9.1 µM (active); in [5], 14.9 µM (active); in [6], 11.9 µM (active). Also, the figures for the AC50 in assay [7], in assay [8] and in assay [9] were 15.8 µM (active), 15.6 µM (active) and 19.5 µM (active), respectively.

With `O=S(=O)(O)CCC(F)(F)C(F)(F)C(F)(F)C(F)(F)C(F)(F)C(F)(F)F`, the outcome in [1], in [2], in [3], in [4], in assay [5] and in [6] was inactive. For the same compound, the outcome in assay [7], in [8] and in [9] was inactive.

On to `CC[C@H](C)C(=O)O[C@H]1C[C@H](O)C=C2C=C[C@H](C)[C@H](CC[C@@H](O)C[C@@H](O)CC(=O)O)[C@H]21`, for which the outcome in [1], in assay [2], in [3], in assay [4], in [5] and in [6] was inactive. Besides, the result in [7], in assay [8] and in assay [9] was inactive.

In the case of `Cc1nccn1-c1ccc(Sc2cccc(C3(C(N)=O)CCOCC3)c2)cc1`, the AC50 is 6.44 µM (active) in assay [1], 2.9 µM (active) in [2] and 3.25 µM (active) in [3]. Besides, the outcome in assay [4], in assay [5], in assay [6], in assay [7], in [8] and in assay [9] was inactive.

In the case of `CCc1ccc(O)c(C(C)(C)C)c1`, the AC50 in [1] is 32.6 µM (active); in assay [2], 31.8 µM (active); in assay [3], 30.4 µM (active); in assay [4] it was 28.1 µM (active); in assay [5], 31.2 µM (active); in assay [6], 36.8 µM (active). The AC50 was 35.7 µM (active) in [7], 30.5 µM (active) in [8] and 36.5 µM (active) in assay [9].

Regarding `CCc1cccc(CC)c1N`, the outcome in [1], in [2], in [3], in [4], in [5] and in assay [6] was inactive. In addition, the outcome in assay [7], in assay [8] and in [9] was inactive.

For the compound `CCCCCCCCN(C)C`, the outcome in assay [1], in [2], in assay [3], in assay [4], in [5] and in assay [6] was inactive. Besides, the result in assay [7], in assay [8] and in assay [9] was inactive.

In the case of `NC(=O)NN=Cc1ccc([N+](=O)[O-])o1`, the result in assay [1], in assay [2], in assay [3], in assay [4], in assay [5] and in assay [6] was inactive. In addition, the outcome in assay [7], in assay [8] and in [9] was inactive.

As for `CCOc1ccc2[nH]cc(C(=O)NCc3ccccc3)c(=O)c2n1`, the outcome in [1], in assay [2], in assay [3], in [4], in assay [5] and in assay [6] was inactive. Also, the result in [7], in assay [8] and in [9] was inactive.

In the case of `O=C(O)[C@H](O)[C@@H](O)C(=O)O`, the outcome in assay [1], in assay [2], in [3], in assay [4], in assay [5] and in assay [6] was inactive. Also, the outcome in [7], in assay [8] and in assay [9] was inactive.

In the case of `C[C@@H](Oc1ccc(CNC(=O)c2cccnc2Oc2ccc3c(c2)OCO3)c(F)c1)C(=O)O`, the outcome in assay [1], in [2], in [3], in assay [4], in assay [5] and in [6] was inactive. The outcome in [7], in assay [8] and in assay [9] was inactive.

As to `S=P(N1CC1)(N1CC1)N1CC1`, the result in assay [1], in [2], in assay [3], in assay [4], in assay [5] and in [6] was inactive. Further, the outcome in [7], in [8] and in assay [9] was inactive.

Turning to `C=CCc1cc(S(=O)(=O)c2ccc(O)c(CC=C)c2)ccc1O`, the AC50 in assay [1] was 30.7 µM (active); in [2], 31 µM (active); in [3], 15 µM (active); in [4] it was 10.2 µM (active); in [5] it was 23.7 µM (active); in assay [6], 13.8 µM (active). For the same compound, the AC50 was 26.5 µM (active) in assay [7], 30 µM (active) in [8] and 17.3 µM (active) in assay [9].

These data come from PubChem BioAssay (EPA / NIEHS).
